This is part of a sample that, as a whole, favours compounds with a hit. Of some 83,000 tested, about 20% had one in any assay.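 In brief: 96-well plates, 48 h treatment, single concentration, percent growth endpoint.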 Active and inactive are the calls of the source. How the source made its calls: active means growth percent below 10; inactive means the rest.

The subject of this assay is SF-539 CNS. Nature of the assay: NCI-60 one-dose screen, 48 h (100 = growth as untreated, 0 = no growth, -100 = all killed). Conditions: 10 µM unless noted.
Take `Clc1nnc2c3ccccc3ccn12`: the growth was 109% (inactive). On to `COc1ccc(-c2nn(C(=O)NCCN(C)C)cc2-c2ccncc2)cc1Cl`, for which the growth is 25.6% (inactive). In the case of `CCN1C(=O)N(CC)C2C1NN=c1s/c(=C\c3ccco3)c(=O)n12` (centres undefined) it was -1.22% (active); in that of `CC(C)N(C(=S)SSC(=S)N(C(C)C)C(C)C)C(C)C`, 108% (inactive); in that of `CC(C)=CC[C@@H]1CC2(CC=C(C)C)C(=O)C(OC3(C(=O)c4ccccc4)C(=O)C4(CC=C(C)C)C[C@@H](CC=C(C)C)C(C)(C)C(CC=C(C)C)(C4=O)C3=O)(C(=O)c3ccccc3)C(=O)C(CC=C(C)C)(C2=O)C1(C)C` (some centres undefined), -18.5% (active). The result for `CCCCCCCCCCCCCCCC1=NCCN1` reads 72.5% (inactive); that for `COc1cc([N+](=O)[O-])cc(OC)c1OC`, 114% (inactive). In the case of `NNC(=O)CSc1nc2scc(-c3ccccc3)c2c(=O)n1-c1ccccc1` it was 96.5% (inactive); in that of `C=CCN(CC#N)CC=C`, 102% (inactive). On to `CCOC(=O)Cn1c(-c2nonc2NC(=O)c2ccccc2F)nc2ccccc21`, for which the growth is 44.7% (inactive).

Regarding `CCCCCCCOc1cccc(/C=C2\N=C3SCCCN3C2=O)c1`, the growth is 111% (inactive).

Consider `Cc1c2c(cc3c1[nH]c1ccccc13)C=NCC2`, for which the growth is 92.8% (inactive).

In the case of `COc1cc(OC)c(Cl)cc1N`, the growth is 95.4% (inactive). For the compound `CS(=O)(=O)c1ccc(C(=O)Nc2ccc(Cl)c(-c3ccccn3)c2)c(Cl)c1`, the growth was 19.6% (inactive). In the case of `Cc1cc([N+](=O)[O-])c(C)cc1N`, the growth was 105% (inactive). Turning to `COc1cnc2c(c1)C(=O)c1c-2n(CCCN2CCNCC2)c(=O)c2cc(Cl)ccc12`, the growth is -93.8% (active). As for `COc1cc(/C=C2\CN(C(=O)OC(C)(C)C)C/C(=C\c3ccc(O)c(OC)c3)C2=O)ccc1O`, the growth was 106% (inactive). In the case of `CCN1C(=O)C(C)C=C(C)C=C1C` (centres undefined) it was 112% (inactive). Regarding `COCc1nc(NS(=O)(=O)c2ccc(N)cc2)nc(C)c1Br`, the growth is 100% (inactive). The result for `O=c1c2cc(Br)cc(Br)c2nc(-c2ccc(Cl)cc2)n1/N=C\c1ccccc1F` reads 81.9% (inactive); that for `CCCCCCCCCCCCCC1=NC(C)(C)CN1C(C)C`, -79.2% (active).

Consider `CCC(=O)OCc1ccc(OC)cc1`, for which the growth was 93.5% (inactive). As for `Fc1ccc(-c2cnc3nonc3n2)c(F)c1`, the growth is 98.6% (inactive). As to `O=S(=O)(Nc1ccc2ccccc2c1)N1CCCCC1`, the growth was 70.2% (inactive). The result for `CCn1c(Cc2ccccc2Nc2c(Cl)cccc2Cl)nnc1SCC(=O)Nc1cccc(OC)c1` reads 105% (inactive); that for `CCN(CC)CC(=O)Nc1c(C)ccc(N)c1C`, 99.6% (inactive); that for `C=C1C[C@@]2(C)C(CC[C@]3(C)C2CC=C2C4CC(C)(C)C[C@@H](OC(=O)/C(C)=C\C)[C@]4(C(=O)O)CC[C@]23C)C(C)(C)C1=O` (some centres undefined), -19.8% (active).

In the case of `C=C1C(=O)O[C@H]2[C@H]1CC/C(COC(=O)NCc1cccc(OC)c1)=C\CC[C@@]1(C)O[C@@H]21`, the growth was 21.4% (inactive). In the case of `CCCCOc1nc2ccccc2cc1/C=C/c1cc(/C=C/c2cc3ccccc3nc2OCCCC)n(-c2ccccc2)n1` it was 110% (inactive); in that of `CCCCc1nc(Cl)c(C2CC(c3ccc(S(N)(=O)=O)cc3)=NN2c2cc(Cl)cc(Cl)c2)[nH]1` (centres undefined), 91.4% (inactive); in that of `O=C(N/N=C\c1cc(Br)ccc1O)c1ccncc1`, 34.3% (inactive). Consider `CC(C)C/C=C/C=C/C(=O)N[C@@H](CC(N)=O)C(=O)N[C@@H]1C(=O)N[C@H](c2ccc(O)cc2)C(=O)N[C@H](CCCN)C(=O)N[C@H]([C@@H](C)O)C(=O)N[C@H](c2ccc(O)cc2)C(=O)N[C@H](c2ccc(O)cc2)C(=O)N[C@H]([C@H](C)O)C(=O)N[C@H](Cc2ccccc2)C(=O)N[C@H](CCCN)C(=O)N[C@H](c2ccc(O[C@H]3O[C@@H](CO)[C@@H](O)[C@@H](O)[C@H]3O[C@@H]3O[C@H](CO)[C@H](O)[C@H](O)[C@@H]3O)cc2)C(=O)N[C@H]([C@H](C)O)C(=O)N[C@H](c2ccc(O)cc2)C(=O)NCC(=O)N[C@H](CC(C)C)C(=O)N[C@H](C)C(=O)N[C@H](c2ccc(O)c(Cl)c2)C(=O)O[C@@H]1C(N)=O`, for which the growth is 4.24% (active). Consider `CN(C)c1ccc(/C=C\c2cccc[n+]2C)cc1`, for which the growth was 58.9% (inactive). In the case of `COC(=O)CSc1ccc(Cl)cc1` it was 97.3% (inactive); in that of `S=C(S)Oc1cccc2cccnc12`, 118% (inactive). With `O=C1NN(C(=O)c2ccccc2)C(c2ccc(Cl)c(Cl)c2)=C/C1=C\c1ccccc1[N+](=O)[O-]`, the growth was 15.2% [6.75 µM] (inactive). In the case of `CCOC(=O)Nc1ccc2nc(Sc3ccc(Cl)cc3)sc2c1` it was 5.63% (active).

As for `COc1cc(C2CC(c3cccc(Nc4ccnc5cc(Cl)ccc45)c3)=NN2C=O)cc(OC)c1OC` (centres undefined), the growth was -26.3% (active). In the case of `c1cn2cc(-c3ccc4ncn(C5CCCCC5)c4c3)nc(-c3ccc4c(c3)ncn4C3CCCCC3)c2n1` it was -82.1% (active).

Source of the values: PubChem BioAssay (NCI).
